Experimental data as given in PubChem BioAssay AID2314 (National Center for Advancing Translational Sciences (NCATS), 2010).
Out of some 300,000 compounds screened, about 37,000 (12%) were called active. This is one part of a sample in which actives are shown more often than they occur. Rule as the data show it: active = max response mostly above about 13% (no sharp cut-off); inactive = mostly below about 14%.

experiment: Cycloheximide Counterscreen for Small Molecule Inhibitors of Shiga Toxin; settings: cell reporter, cycloheximide protein synthesis inhibition counterscreen; stronger effect = higher value; also: read at 38.3 µM for the half of the compounds with a filed dose; 0% is about no effect

| SMILES | max response |
| --- | --- |
| COc1cccc(Cn2cc(/C=N/NC(=O)c3cc(O)cc(O)c3)c3ccccc32)c1 | 7.8% (inactive) |
| COc1ccccc1CSc1ncc(-c2ccc([N+](=O)[O-])cc2)[nH]1 | 29.2% (active) |
| CSc1ccc(CCNC(=O)CS(=O)(=O)Cc2nc(-c3ccccc3F)oc2C)cc1 | -3.5% (inactive) |
| COc1ccc(-c2cc3ccc(OCc4nn[nH]n4)cc3oc2=O)cc1 | 2.53% (inactive) |
| Cc1ccc(S(=O)(=O)N2CCCC(C(=O)N3CCN(C)CC3)C2)cc1 (stereo unspecified) | 6.16% (inactive) |
| O=C(Nc1ccc2c(c1)OCO2)C1CC(c2c(F)cccc2Cl)=NO1 (stereo unspecified) | 31.8% (active) |
| COc1ccc(-n2nc(C(=O)NCC(=O)N3CCN(c4ccccc4OC)CC3)c3ccccc3c2=O)c(OC)c1 | 24.9% (active) |
| COc1cccc(NC(=O)CN2CCN(CC(=O)Nc3ccccc3Cl)CC2)c1 | -0.686% (inactive) |
| CCOc1cc(/C=C(\C#N)c2nc(-c3cccs3)c(NC(C)=O)s2)ccc1O | 1.82% (inactive) |
| COc1ccc(CNC(=O)C(Cc2ccccc2)n2cccc2)cc1 (stereo unspecified) | -3.21% (inactive) |
| CCOC(=O)N1CCN(C(=O)COc2ccc(Cl)cc2C)CC1 | -3.61% (inactive) |
| COc1ccc2c(CC(=O)N3CCc4cc(OC)c(OC)cc4C3)coc2c1 | -5.51% (inactive) |
| Cc1ccc(C)c(-n2cc(CN3CCN(C(=O)c4ncn[nH]4)CC3)c(-c3ccccc3)n2)c1 | -1.39% (inactive) |
| CCC1CCCCN1C(=S)Nc1ccc(S(=O)(=O)Nc2ncccn2)cc1 (stereo unspecified) | -2.13% (inactive) |
| CCc1ccc(NC(=O)COC(=O)c2cccs2)cc1 | 51.3% (active) |
| Cc1ccc(N(C(=O)c2snc(C(N)=O)c2N)C(C(=O)NCC2CCCO2)c2c[nH]c3ccccc23)cc1 (stereo unspecified) | -1.6% (inactive) |
| CN(C)/C=C(/C(=O)c1ccccc1)S(=O)(=O)c1ccc(Cl)cc1 | 9.87% (inactive) |
| Cc1cc2c(c(=O)n1Cc1ccccc1)C1O[C@](CCCCN3C(=O)c4ccccc4C3=O)(Cc3ccccc31)O2 | -2.41% (inactive) |
| Cc1ccc(OCCOCCOc2ccc(Br)cc2/C=N\NC(=O)c2ccncc2)cc1 | -4.52% (inactive) |
| COc1cccc(C2CC(c3ccccc3)=NN2S(=O)(=O)c2ccccc2)c1OC (stereo unspecified) | 0.319% (inactive) |
| CCc1ccc2c(c1)C(c1ccc([N+](=O)[O-])cc1)=NNC(c1ccccc1)=N2 | 33.3% (active) |
| CCOC(=O)/C(=N\Nc1cc(Cl)ccc1Cl)N1CCN(C)CC1 | -1.84% (inactive) |
| COc1ccc(N2CCN(C(=O)C3CCN(C(=O)c4ccccc4Cl)CC3)CC2)cc1 | 0.346% (inactive) |
| O=C(c1cn2ccccc2n1)N1CCc2c([nH]c3ccccc23)C1c1ccccn1 (stereo unspecified) | 3.01% (inactive) |

| SMILES | max response |
| --- | --- |
| Cc1nn(CC(=O)Nc2ccc3c(c2)OCO3)c(C)c1[N+](=O)[O-] | 0.353% (inactive) |
| Cc1cc(OCCN2CCCC2)cc(C(C)C)c1 | -2.45% (inactive) |
| Cc1ccc(C(=O)Nc2nnc(-c3ccncc3)s2)o1 | 0.697% (inactive) |
| COc1ccc(-c2nnc3ccc(SCc4ccccc4)nn23)cc1 | -1.33% (inactive) |
| Cc1ccc(-c2noc(CSc3nnc(-c4ccncc4)n3-c3ccc(F)cc3)n2)cc1 | 0.685% (inactive) |
| Brc1ccc(-c2csc(N/N=C/c3cccnc3)n2)cc1 | 19.4% (active) |
| COc1ccc2nc(SCC(=O)Nc3c(C)cc(C)cc3C)[nH]c2c1 | -5.11% (inactive) |
| CC(Sc1nnc(COc2ccccc2)n1-c1ccccc1)C(=O)O (stereo unspecified) | -3.12% (inactive) |
| Cc1nn(CC(=O)N/N=C/c2ccc(F)cc2)c(C)c1[N+](=O)[O-] | -2.9% (inactive) |
| Cc1cccc(C(=O)Nc2nnc(Cc3c[nH]c4ccccc34)s2)c1 | 3.09% (inactive) |
| Nc1ncc(CN2CCCC(C(=O)Nc3ccc(-c4ccco4)cc3)C2)cn1 (stereo unspecified) | -1.66% (inactive) |
| O=C(Nc1ccccc1N1CCCC1)c1ccc2ccccc2c1 | 18.5% (inactive) |
| COc1ccc(N2CCC(CNC(=S)Nc3c(C)cccc3C)C2)cc1 (stereo unspecified) | -1.13% (inactive) |
| CC(C)Nc1ccc(-n2nc3ccccc3[n+]2[O-])cc1 | 25.2% (active) |
| CN(C)CCNC(=O)c1[nH]nc2c1CCc1ccccc1-2 | 41.8% (active) |
| COC(=O)c1ccccc1NC(=O)C1(S(=O)(=O)c2ccc(Cl)cc2)CC1 | -5.97% (inactive) |
| CCCSc1nc2[nH]ncc2c(=O)[nH]1 | -7.37% (inactive) |
| CCOC(=O)c1nc(Nc2ccc(C(=O)OC)cc2)c2ccccc2n1 | 9.36% (inactive) |
| Oc1ccc2nc(Cc3ccccc3)[nH]c2c1 | 20.5% (active) |
| CCOc1ccc2[nH]c3nc(SCC(=O)NC4CCCC4)nnc3c2c1 | -2.15% (inactive) |
| O=C1CCN(Cc2ccc([N+](=O)[O-])cc2)CCN1[C@H](CO)Cc1ccccc1 | -3.88% (inactive) |
| Cc1ccc(C)c(NC(=O)C(OC(=O)c2ccc(C)s2)c2ccccc2)c1 (stereo unspecified) | 6.66% (inactive) |
| CC1(C)Cc2c(sc(NC(=O)C(=O)N3CCOCC3)c2C#N)CO1 | -9.16% (inactive) |
| COc1ccccc1C(=O)N/C(=C/c1ccco1)C(=O)Nc1ccc(C(=O)O)cc1 | -3.58% (inactive) |

| SMILES | max response |
| --- | --- |
| Cn1c(=NC(=O)c2cnccn2)sc2ccccc21 | 26% (active) |
| CCc1c(C)sc(NC(=O)c2ccc(Br)o2)c1C(=O)OC | 5.7% (inactive) |
| Nc1nnc2c(C(F)(F)F)nc3ccccc3n12 | -5.14% (inactive) |
| COc1ccc(C2C(C(=O)N3CCN(c4ccc(OC)cc4)CC3)c3ccccc3C(=O)N2C)cc1 (stereo unspecified) | -3.17% (inactive) |
| O=C(NCCc1c[nH]c2ccccc12)C1CCN(Cc2ccc(Br)cc2)CC1 | -1.22% (inactive) |
| Cc1noc(C)c1-c1ccc2ncnc(NCc3ccc4[nH]ccc4c3)c2c1 | 56.1% (active) |
| Cc1c(S(=O)(=O)NC(C)c2ccccc2)c(=O)n(C)c(=O)n1C (stereo unspecified) | 1.11% (inactive) |
| COc1cc(/C=C2\C(=N)N3N=C(CC(=O)N4CCOCC4)SC3=NC2=O)cc(OC)c1OC | -8.71% (inactive) |
| CCOC(=O)c1c(-c2ccccc2)oc2ccc(OCC(N)=O)cc12 | -1.21% (inactive) |
| O=C(NC(=S)Nc1cc(C(F)(F)F)ccc1N1CCOCC1)c1ccc(-c2cccc(Cl)c2)o1 | 12.2% (inactive) |
| CCOC(=O)N1CCN(C(=O)c2ccc3c(=O)n(CCc4ccc(OC)c(OC)c4)c(=O)[nH]c3c2)CC1 | 2.53% (inactive) |
| O=C(CNC(=O)c1ccco1)OCC(=O)c1ccccc1 | 19.9% (inactive) |
| COc1ccc2c3c(c(=O)oc2c1OCC(=O)C(C)(C)C)CCCC3 | 35% (active) |
| Cc1cc(C(F)F)nn1CC(=O)NC1CCCCCC1 | 6.8% (inactive) |
| Cc1ccccc1NC(=S)NC(=O)Cc1ccc(Cl)cc1 | -2.71% (inactive) |
| CN(CCOc1ccccc1)Cc1nc2cc(Cl)ccc2c(=O)[nH]1 | 2.21% (inactive) |
| CNc1[nH]ncc1[N+](=O)[O-] | 40.2% (active) |
| CC1=CC(=C(C#N)c2nc3ccccc3s2)C=C(C)N1c1ccc(F)cc1F | 11.6% (active) |
| CC1(C)COC(c2cccn2Cc2ccccc2Cl)=N1 | 2.16% (inactive) |
| CCCCC(c1nnnn1CS(=O)(=O)c1ccc(C)cc1)N1CCC(C(N)=O)CC1 (stereo unspecified) | -6.32% (inactive) |
| COc1ccc(C2NC(=S)NC3=C2CCc2ccccc23)cc1OC (stereo unspecified) | 6.79% (inactive) |
| O=C(C1CC(=O)N(c2ccc(Br)cc2)C1)N1CCCC1 (stereo unspecified) | 4.73% (inactive) |
| Cc1ccc(-c2cc(C(=O)NCc3cn(C)nc3C)c3cc(Br)ccc3n2)cc1 | 13.1% (active) |
| O=C(COc1ccc(Cl)cc1)NCCSc1ccccc1 | -2.45% (inactive) |

| SMILES | max response |
| --- | --- |
| CCOC(=O)C(=Cc1ccccc1OC)C(=O)OCC | 2.29% (inactive) |
| N#Cc1ccc(S(=O)(=O)NCC(=O)OCC(=O)NCCc2ccccc2)cc1 | 1.22% (inactive) |
| O=C(Nc1ccc(S(=O)(=O)Nc2nccs2)cc1)c1cccc(S(=O)(=O)N2CCOCC2)c1 | -1.31% (inactive) |
| O=C(c1cc2c(s1)CCC2)N1CCN(c2ccccc2)CC1 | 35.8% (active) |
| Cn1c(SCc2ccc(F)cc2)nnc1-c1ccncc1 | 10.5% (inactive) |
| S=C(NCCCc1cnc[nH]1)NCCCN(Cc1ccc(Cl)c(Cl)c1)c1ccc(Br)cn1 | -1.98% (inactive) |
| Cc1cccc(NC(=O)c2cccc(C(=O)Nc3cccc(C)c3C)n2)c1C | -2.9% (inactive) |
| Cc1nn(CC(=O)N2CCCCC2)c(=O)c2nn(-c3ccccc3)c(C)c12 | -0.579% (inactive) |
| O=C(CN1C(=O)S/C(=C\c2ccccc2Cl)C1=O)NC1C=CS(=O)(=O)C1 (stereo unspecified) | 1% (inactive) |
| CC(=O)Oc1ccc(C(=O)Nc2nccs2)cc1 | 11.1% (inactive) |
| COc1ccc(C2NC(=O)C(=O)/C2=C(\O)c2ccc(Cl)cc2)cc1OC (stereo unspecified) | -4.04% (inactive) |
| CN(C)c1ccc(CNC(=O)CN2C(=O)COc3ccc(S(=O)(=O)N4CCCC4)cc32)cc1 | 9.54% (inactive) |
| CC(=O)OCc1cc2cc(C)ccc2[nH]c1=O | -2.45% (inactive) |
| CC1=CC(C)(C)NC(=S)N1c1ccccc1 | -0.571% (inactive) |
| Cc1nonc1NC(=O)CSc1nc2ccccc2cc1C#N | 29.2% (inactive) |
| CCc1nn(CCCN2CCN(c3cccc(Cl)c3)CC2)c(=O)n1CCOc1ccccc1 | -3.76% (inactive) [middle of 4 runs] |
| O=C(CN1CCCCCC1)Nc1ccc(Br)cc1[N+](=O)[O-] | -2.43% (inactive) |
| COc1ccc(C(=O)OCC(=O)NCC2CCCO2)cc1[N+](=O)[O-] (stereo unspecified) | 0.371% (inactive) |
| CCCN1C2=C(C(=O)CCC2)C(c2ccc(O)c(Br)c2)C2=C1CCCC2=O | -1.08% (inactive) |
| Brc1ccc(CSc2ccc(-c3ccco3)nn2)cc1 | 28.4% (active) |
| CCOc1ccc(C(C(=O)NCCOC)N(CCOC)C(=O)CCC(=O)Nc2ccccn2)cc1 (stereo unspecified) | 1.47% (inactive) |
| O=C(Nc1cccn(Cc2ccccc2Cl)c1=O)NC1CCCCC1 | 10.8% (active) |
| COC(=O)c1cc(NS(=O)(=O)c2ccc3c(c2)c(=O)n(C)c(=O)n3C)cc(C(=O)OC)c1 | -10.6% (inactive) |
| CCCC(=O)N1CCC(CCC(=O)NC2CC2)CC1 | 10.7% (inactive) |
